Calls of active or inactive are those of the source.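 Rule for the calls, unless noted: active = inhibition above 20% together with a positive visual image hit; inconclusive = visual image hit but inhibition not above 20%; inactive = no visual image hit.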

A short description of assay [1]: inhibitors of TNFa-induced NFkB p65 translocation, primary screen, imaging, HUVEC, MLSMR starter and 10KST1 sets (AID 438).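 For inhibition: signal is the nuclear over cytoplasmic p65 intensity ratio per well.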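 Note: compound added about 3h40 before a 20 min TNFalpha stimulation.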 The note with it: HUVEC TNFa-induced p65 nuclear translocation; cell count: measured here: nuclei count (cytotoxicity indicator), at 2.08 µM; inhibition: at 2 µM, stronger effect = higher value, 0% TNFa-plus-vehicle, 100% no-TNFa wells.
Assay [2] in a line: reduction of polyQ htt aggregates in cells – imaging, exon1htt(103Q)mCFP cells, high-content imaging, primary screen (AID 483;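 active = visual image review flags a hit and inhibition of aggregation exceeds 20%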;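 note: compound exposure lasted 3 days before fixation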;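 for nuclei count: percent of the per-plate median nuclei count of sample wells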). The note with it: exon1htt(103Q)mCFP cell line, aggregate imaging, at 2 µM; inhibition of aggregation: stronger effect = higher value; nuclei count: measured here: cell count, toxicity.
A short description of assay [3]: endothelial E-selectin expression blockers – imaging, HUVEC, immunofluorescence, MLSMR starter and 10KST1 sets, primary screen (AID 487;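 active = visually confirmed hit in the image check and inhibition above 20%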;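 for inhibition: signal is fraction of cell area covered by stained E-selectin grains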;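 for nuclei count: 100% = median nuclei count of all wells on the same plate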). The settings on record: HUVEC TNFalpha-induced E-selectin immunofluorescence imaging, at 2 µM; inhibition: stronger effect = higher value; nuclei count: measured here: cell number, toxicity.
Assay [4] in a line: Primary imaging screen for DUSP6 inhibitors that restore phospho-Erk in transfected HeLa cells, chemical complementation (AID 609;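 active = compounds giving at least 50% inhibition in the cell-based MKP-3 phosphatase rescue imaging test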;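 for inhibition: phospho-Erk level distribution per well compared with pooled transfected vehicle control wells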). The settings on record: HeLa MKP-3 transfected, phospho-Erk imaging KS statistic, at 10 µM, cells stimulated with TPA for 15 min.
The target in assay [5] is Dual specificity protein phosphatase 6 (Homo sapiens) (UniProt Q16828). Described as above. The settings on record: HeLa MKP-3 transfected, phospho-Erk imaging KS statistic; at 10 µM; stronger effect = higher value; cells stimulated with TPA for 15 min.
The target of assay [6] is Voltage-gated potassium channel subunit beta-2 (Rattus norvegicus) (UniProt P62483). Description: inhibitors of rat Kvbeta2 reductase activity – biochemical, NADPH fluorescence, primary screen (AID 622;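 active = fluorescence slope higher than the sample average by over 3 SD, cut at about -0.22 in these data, passing the limit was not always enough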;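 note: slope of raw intensity against log time taken from 70 to 1610 s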). The settings on record: recombinant KvBeta, 4-cyanobenzaldehyde reduction, at 10 µM, stronger effect = higher value.
For assay [7] the target is unchanged. Description: enhancers of rat Kvbeta2 NADPH turnover – biochemical, NADPH fluorescence, primary screen (AID 623;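 active = NADPH fluorescence slope more negative than the mean of all samples by about 3 SD, 99.7% confidence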;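 note: fluorescence intensity change per second fitted from 20 to 320 s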). The settings on record: Recombinant KvBeta, NADPH fluorescence decrease slope, 10 min; at 10 µM; stronger effect = lower value.
Assay [8] concerns the target Alpha-2C adrenergic receptor (Homo sapiens) (UniProt P18825). Description: compounds altering alpha2C-coupled GIRK flux – cell-based, HEK293 alpha2C/GIRK1/2, thallium flux, primary screen (AID 624;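 active = fluorescence slope after compound addition differing from the mean of all screened samples at 99.7% confidence, in either direction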;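 note: slope of fluorescence ratio to pre-addition baseline per second over 15 to 24 s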). The note with it: thallium flux BTC fluorescence, at 10 µM, actives lie on both sides.
Assay [9] in a line: inhibitors of larval lipid processing in zebrafish, primary screen, whole organism, PED6 fluorescence, gall bladder and intestine (AID 686;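 active = a full or partial loss of lipid-probe fluorescence in the fish gall bladder, intestine or both, judged by eye; inactive = no fluorescence loss, or compound toxic to the fish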;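 note: larvae 5 to 7 days old with five fish per well; signal comes from phospholipase A2 cleavage of quenched PED6 carried via bile; overnight exposure to compound and PED6 before scoring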). The note with it: Zebrafish larvae PED6 lipid processing, fluorescence scoring; screened at 20 µM (by protocol).
A short description of assay [10]: loss of swimming-algae plug formation – whole organism, Chlamydomonas reinhardtii, WT vs cilia-less mutant, absorbance, 96-well, primary screen (AID 463189;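 active = inhibition at or above 50% relative to wild type and mutant plate controls; inactive = inhibition below 50%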;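 note: 0% = wild type cc124 cells in DMSO and 100% = ciliumless bld1 mutant cells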). The note with it: Chlamydomonas reinhardtii gravitaxis, OD600 absorbance, 2 days; at 10 µM; stronger effect = higher value.
A short description of assay [11]: blockers of RIG-like receptor reporter activation – cell-based, Sendai virus stimulus, luciferase, 10K MLSCN set, TLR/RLR signaling modifier project, primary screen (AID 602276;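 active = inhibition at or above 50% at 10 µM; inactive = inhibition below 50%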;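 note: firefly luciferase from ISG56 promoter only with Renilla not read in this screen; 0% = Sendai virus plus DMSO and 100% = medium plus DMSO without virus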). The note with it: HEK293 RL24 IRF3 luciferase reporter, at 10 µM, stronger effect = higher value. A general note: Reporter assays use an easily measured gene product as a stand-in for the process of interest.

Assay [12] is described as follows: TLR3 IRF3 reporter activation blockers – cell-based, poly I:C stimulus, luciferase, 10K MLSCN set, primary screen (AID 602277;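 active = inhibition of the reporter signal at or above 50%; inactive = inhibition below 50%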). The settings on record: HEK293-TLR3 RL24 IRF3 luciferase reporter, at 10 µM, stronger effect = higher value.
Where [13] appears, read: measured here: cell density z-score.
Where [14] appears, read: measured here: nuclear c-Myc green intensity z-score.
The mark [15] stands for this setting: measured here: nuclear pErk red intensity z-score, stronger effect = higher value.

Dual specificity protein phosphatase 6 (Homo sapiens), sequence (Q16828 whole entry, looked up): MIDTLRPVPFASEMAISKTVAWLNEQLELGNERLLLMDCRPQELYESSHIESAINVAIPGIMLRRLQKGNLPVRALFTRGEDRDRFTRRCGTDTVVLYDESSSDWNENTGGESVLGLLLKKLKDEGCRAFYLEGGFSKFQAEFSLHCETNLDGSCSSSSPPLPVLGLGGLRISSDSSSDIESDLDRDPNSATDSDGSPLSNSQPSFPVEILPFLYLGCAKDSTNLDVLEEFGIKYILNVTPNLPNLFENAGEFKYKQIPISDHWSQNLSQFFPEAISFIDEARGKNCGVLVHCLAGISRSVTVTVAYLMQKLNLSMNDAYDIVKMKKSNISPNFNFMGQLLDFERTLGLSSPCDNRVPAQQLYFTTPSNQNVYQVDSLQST
Voltage-gated potassium channel subunit beta-2 (Rattus norvegicus), sequence (P62483 whole entry, looked up): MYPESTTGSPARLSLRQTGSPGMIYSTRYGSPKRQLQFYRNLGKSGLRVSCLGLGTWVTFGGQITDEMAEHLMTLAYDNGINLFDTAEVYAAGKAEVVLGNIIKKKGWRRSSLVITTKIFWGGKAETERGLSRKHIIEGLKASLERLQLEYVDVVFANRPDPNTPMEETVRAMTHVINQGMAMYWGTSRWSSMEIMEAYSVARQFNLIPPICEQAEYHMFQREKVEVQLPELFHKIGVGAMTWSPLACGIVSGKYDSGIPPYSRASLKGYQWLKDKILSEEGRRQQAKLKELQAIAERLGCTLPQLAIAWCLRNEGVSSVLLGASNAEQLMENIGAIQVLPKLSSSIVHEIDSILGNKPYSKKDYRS
Alpha-2C adrenergic receptor (Homo sapiens), sequence (P18825 whole entry, looked up): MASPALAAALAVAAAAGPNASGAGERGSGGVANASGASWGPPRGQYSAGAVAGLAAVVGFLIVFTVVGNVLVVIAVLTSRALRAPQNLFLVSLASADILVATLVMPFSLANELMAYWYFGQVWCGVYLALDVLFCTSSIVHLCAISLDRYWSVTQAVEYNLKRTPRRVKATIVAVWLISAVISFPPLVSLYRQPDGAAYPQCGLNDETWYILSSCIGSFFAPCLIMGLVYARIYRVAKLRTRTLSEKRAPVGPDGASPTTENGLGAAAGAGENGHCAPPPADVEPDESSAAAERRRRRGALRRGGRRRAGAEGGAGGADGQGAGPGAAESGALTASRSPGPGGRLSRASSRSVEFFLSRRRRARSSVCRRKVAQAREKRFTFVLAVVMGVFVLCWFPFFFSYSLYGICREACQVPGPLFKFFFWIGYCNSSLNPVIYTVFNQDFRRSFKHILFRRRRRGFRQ

On to `C[C@]12CC[C@H]3[C@@H](CCC4=CC(=O)CC[C@@]43C)[C@@H]1CC[C@@H]2C(=O)CO`, for which the cell count in assay [1] was determined as 632. The inhibition (in general, the change of the read-out against control, counted positive when it falls) in assay [1] is -0.8% (inactive); in [3], -114% (inactive); in [5], -2.46% (inactive); in [10] it was -3.19% (inactive); in assay [11], 1.11% (inactive); in assay [12], 43.7% (inactive). In addition, the inhibition of aggregation in assay [2] was 4.5% (inactive). For the same compound, the nuclei count in assay [2] turned out to be 37.5%; in assay [3], 118%. Moreover, the results for the z-score in assay [4] (setting [13]), in assay [4] (setting [14]) and in assay [4] (setting [15]) were -0.564, -1.57 and -0.166, respectively. The fluorescence slope in assay [6] is -0.521 (inactive). The NADPH fluorescence slope in [7] was -1e-05 (inactive). Also, the slope in assay [8] is 0.00387 (inactive). The result in assay [9] was inactive.

As for `COc1cc(N2C(=O)CSC23C(=O)Nc2ccccc23)cc(OC)c1OC` (stereo not given), in [1], the cell count was 512. The inhibition is -13.1% (inactive) in [1]; -26.2% (inactive) in assay [3]; 1.6e-07% (inactive) in assay [5]; 24.8% (inactive) in assay [10]; 2.33% (inactive) in assay [11]; 10.8% (inactive) in assay [12]. In addition, the inhibition of aggregation in assay [2] is -13.9% (inactive). For the same compound, the nuclei count in [2] is 99.6%; in assay [3], 105%. For the same compound, the z-score in assay [4] (setting [13]) is -0.126; in assay [4] (setting [14]), -0.03; in assay [4] (setting [15]), 0.793. In assay [6], the fluorescence slope is -0.342 (inactive). Moreover, the NADPH fluorescence slope in [7] was 6.8e-06 (inactive). The slope in assay [8] is 0.00524 (inactive). The compound was classed as inactive in assay [9].

As to `COC(=O)[C@@H](N)Cc1ccc(O)cc1`, the cell count in [1] was 550. The inhibition is -6.9% (inactive) in assay [1]; -9.7% (inactive) in assay [3]; 11.3% (inactive) in assay [5]; 15.2% (inactive) in [10]; 15.4% (inactive) in assay [11]; 27.7% (inactive) in [12]. In addition, in assay [2], the inhibition of aggregation is 4.1% (inactive). Also, the nuclei count in assay [2] was determined as 91.1%; in assay [3], 107%. For the same compound, the z-score was -0.0639 in [4] (setting [13]), 0.189 in assay [4] (setting [14]) and 0.26 in assay [4] (setting [15]). For the same compound, the fluorescence slope in assay [6] is -0.496 (inactive). Moreover, the NADPH fluorescence slope in assay [7] is -7.7e-05 (inactive). For the same compound, the slope in [8] was 0.00529 (inactive). Further, in assay [9], the call was inactive.

As to `CCOC(=O)C1CSc2[nH]c(=O)sc2C1c1ccccc1` (stereo not given), the cell count in assay [1] was found to be 537. The inhibition in [1] is -1.3% (inactive); in [3] it was -19.3% (inactive); in [5], -1.12% (inactive); in [10], -4.31% (inactive); in assay [11], 5.91% (inactive); in [12] it was 99.1% (active). For the same compound, the inhibition of aggregation in [2] was -4% (inactive). Also, the nuclei count in assay [2] turned out to be 126%; in assay [3], 144%. Besides, the results for the z-score in [4] (setting [13]), in assay [4] (setting [14]) and in assay [4] (setting [15]) were 0.417, -0.0363 and 0.692, respectively. In addition, in assay [6], the fluorescence slope is -0.378 (inactive). For the same compound, the NADPH fluorescence slope in [7] was -6.9e-05 (inactive). In addition, the slope in assay [8] is 0.00596 (inactive). Also, in [9], the compound was classed as inactive.

Consider `C[C@@H]1C[C@H]2[C@@H]3C[C@H](F)C4=CC(=O)C=C[C@]4(C)[C@@]3(F)[C@@H](O)C[C@]2(C)[C@@]1(O)C(=O)CO`, for which the cell count in assay [1] was found to be 647. For the same compound, the inhibition is -3.8% (inactive) in [1]; -111% (inactive) in assay [3]; 9.37% (inactive) in assay [5]; -6.12% (inactive) in [10]; -11.6% (inactive) in assay [11]; 33.6% (inactive) in assay [12]. Besides, the inhibition of aggregation in assay [2] was -18.8% (inactive). The nuclei count in [2] amounted to 42.3%; in assay [3], 128%. Besides, the results for the z-score in assay [4] (setting [13]), in [4] (setting [14]) and in assay [4] (setting [15]) were -1.38, 0.0959 and 0.878, respectively. Besides, in assay [6], the fluorescence slope is -0.535 (inactive). In addition, in [7], the NADPH fluorescence slope is -3.8e-05 (inactive). In assay [8], the slope is 0.00526 (inactive). In [9], the call was inactive.

On to `C=CCn1c(SCC#N)nc2c(c1=O)C(C)(C)Cc1ccccc1-2`, for which, in assay [1], the cell count stood at 648. The inhibition in assay [1] is -0.1% (inactive); in [3], -30.9% (inactive); in assay [5], 34.8% (inactive); in [10], 104% (active); in [11] it was -4.84% (inactive); in assay [12], 6.72% (inactive). For the same compound, the inhibition of aggregation in assay [2] was 11.6% (inactive). The nuclei count in [2] turned out to be 107%; in assay [3], 136%. Besides, the z-score is 1.4 in [4] (setting [13]), 0.411 in assay [4] (setting [14]) and -0.925 in [4] (setting [15]). In addition, in [6], the fluorescence slope is -0.315 (inactive). In addition, the NADPH fluorescence slope in assay [7] is -5.8e-06 (inactive). The slope in assay [8] was 0.00525 (inactive). Moreover, the compound was called inactive in assay [9].

As for `NS(=O)(=O)c1cc2c(cc1Cl)NC(C(Cl)Cl)NS2(=O)=O` (stereo not given), the cell count in [1] came to 646. The inhibition in [1] is -8.4% (inactive); in [3], -57% (inactive); in [5], -4.44% (inactive); in [10], 3.47% (inactive); in assay [11], 13.9% (inactive); in [12], 35.5% (inactive). Further, the inhibition of aggregation in [2] is 4.9% (inactive). For the same compound, the nuclei count in [2] worked out at 109%; in assay [3], 134%. For the same compound, the z-score in assay [4] (setting [13]) is -1.31; in [4] (setting [14]) it was -0.533; in assay [4] (setting [15]) it was 1.7. Also, in [6], the fluorescence slope is -0.512 (inactive). Besides, the NADPH fluorescence slope in assay [7] was -2e-05 (inactive). The slope in assay [8] is 0.00475 (inactive). For the same compound, the outcome in assay [9] was inactive.

Consider `COc1ccc(C2=Nn3c(nnc3-c3ccccc3)SC2)cc1OC`, for which the cell count in [1] is 523. For the same compound, the inhibition in assay [1] is -5.5% (inactive); in assay [3] it was -126% (inactive); in assay [5] it was -11.5% (inactive); in [10], 2.7% (inactive); in [11], 25% (inactive); in [12], 40.2% (inactive). Moreover, the inhibition of aggregation in assay [2] is -6.6% (inactive). The nuclei count was 92.4% in assay [2] and 132% in [3]. For the same compound, the z-score in assay [4] (setting [13]) was -0.336; in assay [4] (setting [14]) it was 0.955; in assay [4] (setting [15]) it was 0.104. In addition, the fluorescence slope in assay [6] is -0.413 (inactive). Moreover, in [7], the NADPH fluorescence slope is -0.000132 (inactive). In addition, the slope in assay [8] is 0.00597 (inactive). The call in assay [9] was inactive.

Take `Cc1ccc(/C(O)=C2/C(=O)C(=O)N(Cc3ccco3)C2c2cccs2)cc1` (stereo not given): in assay [1], the cell count was 592. Further, the inhibition in assay [1] is -1.5% (inactive); in assay [3] it was -40.6% (inactive); in [5] it was -18.6% (inactive); in assay [10] it was -4.07% (inactive); in assay [11] it was -8% (inactive); in assay [12] it was 3.2% (inactive). Besides, in [2], the inhibition of aggregation is -9.7% (inactive). The nuclei count in assay [2] stood at 111%; in [3] it was 136%. In addition, the figures for the z-score in [4] (setting [13]), in assay [4] (setting [14]) and in assay [4] (setting [15]) were -0.164, 0.546 and 1.58, respectively. Also, in [6], the fluorescence slope was -0.497 (inactive). In [7], the NADPH fluorescence slope was -6.4e-05 (inactive). Also, the slope in assay [8] is 0.00587 (inactive). Further, in assay [9], the outcome was inactive.

For the compound `CCCc1c(OCCCCc2nn[nH]n2)ccc(C(C)=O)c1O`, the cell count in assay [1] was 599. Also, the inhibition was -11.6% (inactive) in assay [1]; -37.8% (inactive) in [3]; 9.37% (inactive) in assay [5]; -12.8% (inactive) in [10]; 15.4% (inactive) in assay [11]; 34.3% (inactive) in [12]. The inhibition of aggregation in assay [2] was -9.3% (inactive). For the same compound, the nuclei count in [2] worked out at 95.3%; in assay [3], 129%. Further, the z-score was 0.961 in assay [4] (setting [13]), 0.408 in [4] (setting [14]) and -0.601 in [4] (setting [15]). Further, the fluorescence slope in assay [6] was -0.458 (inactive). Moreover, in assay [7], the NADPH fluorescence slope is -4e-05 (inactive). In addition, in assay [8], the slope was 0.00468 (inactive). Also, the compound was classed as inactive in assay [9].

The values are drawn from PubChem BioAssay.
